DAX1 inh – DAX1 (NR0B1) inhibitors, primary screen, cell-based, HEK293, Gal4-DAX1, luciferase luminescence. HEK293 Gal4-DAX1 luciferase reporter. inhibition, % at 6.75 µM. 340,000 compounds, 0.99% hits. AID 504766, 2011;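 active = inhibition above the mean over all tested compounds plus 3 SD, cut at about 4.2% in these data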;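 note: 0% = DAX1-transfected cells with DMSO and 100% = empty-vector control cells with DMSO; inhibition shows as a rise in luminescence from relieved DAX1 repression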
HSP90 refold inh – HSP90 inhibitors, primary screen, cell lysate, luminescence. Heat shock protein HSP 90 (rabbit reticulocyte lysate; luciferase refolding). Rabbit reticulocyte lysate, luciferase refolding luminescence, 3 h. inhibition, % at 5.6 µM. 290,000 compounds, 0.91% hits. AID 1789, 2009;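 active = inhibition above the screen-wide mean plus 3 SD, computed separately per campaign, cut at about 16% in these data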;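 note: 0% = DMSO wells and 100% = 60 µM geldanamycin wells; inhibitors lower the luminescence because luciferase stays unfolded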
AHR act – AHR activators, primary screen, cell-based, luminescence, luciferase reporter, human | activation, % at 5 µM | Aryl hydrocarbon receptor (Homo sapiens), P35869 | 320,000 compounds, 2.5% hits | AHR-responsive luciferase reporter cells; in the data active = activation above about 47%;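 note: 0% = vehicle wells and 100% = reference agonist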
HSF1 inhib – HSF1 inhibitors in luciferase reporter cells, primary screen, cell-based, NIH3T3, luminescence | AID 2098, 2009 | 300,000 compounds, 0.77% hits | activity change, negative = inhibition, % at 7.5 µM (by protocol) | NIH3T3-HGL HSE-luciferase, MG132-induced, luminescence 8 h; hits give low values;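 active = more than half of replicate wells show activity change below -50%, luminescence cut by over half; inconclusive = some wells, but at most half, below -50%; inactive = no replicate well below -50%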;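 note: luciferase reports HSF-1 transcriptional activity via heat shock element; 0% = median of DMSO wells and -100% = zero luminescence signal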
GAA850 FXN act – FXN promoter activators, primary screen, cell-based, luciferase luminescence, HEK293 lucGAA850 | HEK293 lucGAA850 FXN promoter luciferase reporter, 24 h; percent of 10 µM SAHA response | 360,000 compounds, 0.56% hits | activation, % at 6 µM | AID 540364, 2011;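 active = activation above the average of all compounds screened plus 3 SD, cutoff fixed separately per campaign, cut at about 7.5% in these data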;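 note: 0% = DMSO wells and 100% = 10 µM SAHA wells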
HSF1 activator – HSF-1 activators, primary screen, NIH3T3-HGL cells, MG132 stress, luminescence, single point; NIH3T3-HGL HSF-1 luciferase reporter, 8 h; 100% = twice DMSO control signal; activation, % at 9 µM; 300,000 compounds, 1.7% hits; AID 504408, 2011;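 active = mean replicate activation of at least 50% with a set share of replicates each reaching 50%; inconclusive = only one of those two conditions met; inactive = mean below 50% and too few replicates reaching it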;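 note: 0% = median of the neutral control wells and 100% = twice that signal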
* = called active by the depositor; ? = inconclusive; · = no result given. Shown are actives, neighbours in structure and some others; about 5.9% of the full set was active somewhere.

SMILES | DAX1 inh | HSP90 refold inh | AHR act | HSF1 inhib | GAA850 FXN act | HSF1 activator
O=C(NCC1CCOCC1)c1ccc2nc(Cc3cccc(Cl)c3)oc2c1 | -0.1 | -2.9 | 4.3 | 11.9 | 0.9 | 54.0*
CCOc1ccc(-n2c(=O)c3sccc3n(CC(=O)NC3CCCCC3)c2=O)cc1 | 0.1 | -2.9 | -1.0 | -7.2 | -0.6 | 2.1
CCNC(=S)NNC(=S)NCc1ccccc1 | 0.6 | -3.3 | 1.6 | -6.2 | 1.7 | 9.9
Cc1cc(Cl)n2ncc(-c3ccccc3)c2n1 | 3.0 | 5.1 | 0.1 | -5.8 | -0.7 | -5.8
O=S(=O)(Nc1nc2ccccc2nc1Cl)c1ccc(Br)cc1 | -0.7 | 0.3 | 2.4 | -54.4* | -0.4 | -64.5
CCOc1ccc(OCCCC(=O)N2CCN(S(=O)(=O)c3ccccc3C#N)CC2)cc1 | -0.4 | · | 0.3 | · | 1.0 | ·
COc1cccc(C2CC(c3cccs3)=NN2C(=O)c2ccco2)c1O (stereo unspecified) | -0.9 | 6.8 | 6.1 | 72.7 | -0.9 | 62.8*
CCOc1ccc(N=C2NC(=O)S/C2=C\c2ccc(N(C)C)cc2)cc1 | 3.4 | -1.4 | 62.2* | 25.1 | 1.4 | 35.3
CCOCCOC(=O)c1ccc(NC(=O)C2COc3ccccc3O2)cc1 (stereo unspecified) | -1.1 | -0.6 | 0.1 | 5.4 | 4.2 | 15.3
COc1ccc(C(=O)NC(CC(C)C)C(=O)O)cc1OC (stereo unspecified) | 1.8 | -1.4 | -0.5 | 2.6 | -1.3 | 0.6
O=C(Nc1nc2ccccc2[nH]1)Nc1ccccc1F | 1.6 | 8.2 | 48.4* | 22.2 | 1.5 | ?
Cc1ccc(S(=O)(=O)c2c(N)n(CCCO)c3nc4ccccc4nc23)cc1 | -0.5 | 1.2 | -0.4 | 11.7 | 1.5 | 27.2
CC(NC(=O)c1ccc2ccccc2n1)c1ccccc1 (stereo unspecified) | 5.4* | -3.5 | 1.3 | 16.5 | 0.2 | 42.6
Nn1c(-c2ccccc2)nc2cc(Cl)ccc2c1=O | 1.4 | -3.3 | 52.5* | 1.3 | -0.6 | -7.5
CC1CC(=S)Nc2ccccc2N1C(=O)Nc1ccccc1 (stereo unspecified) | 5.2* | 5.7 | -1.9 | 2.4 | 2.0 | 9.3
CN(C)c1ccc(/C=N/NC(=O)c2ccc(Cl)cc2)cc1 | -1.2 | -0.7 | 9.2 | -0.8 | 2.2 | 5.6
CC1CCC(NC(=O)CN(C)CC(=O)Nc2ccc(F)cc2)CC1 (stereo unspecified) | 0.1 | · | 2.0 | · | -1.6 | ·
COC(=O)C1=C(C(=O)OC)C2C=CC1C1C(OC(C)=O)C(OC(C)=O)C21 (stereo unspecified) | 2.9 | · | · | · | -0.7 | ·
COc1nc(Nc2cccc([N+](=O)[O-])c2)nc(OC)n1 | -0.1 | -5.2 | 3.5 | -0.6 | 2.1 | 9.6
COc1ccc(C)c2sc(N(CCCN(C)C)C(=O)c3ccc(S(=O)(=O)N4CCc5ccccc5C4)cc3)nc12 | 0.8 | · | 15.3 | ? | -7.4 | -43.9
Cc1c(-c2nc(-c3ccncc3)no2)cccc1[N+](=O)[O-] | -0.1 | -0.6 | 65.3* | 11.8 | 3.0 | 26.0
O=C(CN1C(=O)CCS(=O)(=O)c2ccccc21)Nc1ccccc1F | 1.3 | -4.2 | 1.9 | -12.4 | -0.1 | -3.7
Cc1ccc(/C=C/C(=O)OCC(=O)NCCN2C(=O)CSC2=O)o1 | 0.2 | -2.3 | 3.1 | -72.9* | -0.2 | -79.4
COCCCN1C(=O)c2[nH]nc(-c3ccccc3O)c2C1c1cccc(Cl)c1 (stereo unspecified) | -3.3 | 11.3 | 17.0 | 36.1 | -5.6 | 71.1*
COc1ccccc1C(=O)Nc1cccc2nc(C)ccc12 | 0.1 | 1.6 | 53.0* | 2.9 | 1.8 | 7.3
CCOc1ccc(Nc2c3ccccc3nc3ccccc23)cc1 | -5.0 | 0.9 | 13.2 | 7.5 | -4.6 | -19.8
Cn1nc(-c2ccccc2F)c2cc(C(=O)Nc3ccc4c(c3)OCCO4)sc21 | -1.0 | -5.9 | 19.1 | 9.1 | 0.5 | 20.4
c1ccc(C2NCCc3ccccc32)cc1 (stereo unspecified) | 2.1 | 2.5 | -0.7 | -1.8 | -2.8 | ·
